Results on 15 molecules are retold here after PubChem BioAssay.

Active and inactive are the calls of the source.

Assay [1] has as its system PRMT1 (protein arginine N-methyltransferase 1). Description: PRMT1 binders on small-molecule microarrays, primary screen, biochemical, small-molecule microarray, 635 nm fluorescence (AID 1088).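 Also: binding of Prmt1 protein to compounds spotted on small-molecule microarray slides.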 The settings on record: small-molecule microarray binding, higher = more signal.
Assay [2] in a line: yeast growth modulation, basal conditions, primary screen, YJM789 clinical isolate, OD600, 24 h (AID 1089).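 Also: growth of clinical yeast isolate S. cerevisiae YJM 789 seeded 1000 cells per well; test concentration not given here.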 The note with it: S. cerevisiae YJM789 growth, higher = more signal, called active from +8 up or from −8 down.
Assay [3] is described as follows: fission yeast growth modulation, primary screen, strain 972, OD600, 24 h, no modulator (AID 1090).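 Also: basal condition with compound alone and no growth modifier present; test concentration not given here.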 The note with it: S. pombe 972 growth, higher = more signal, called active from +8 up or from −8 down.
The nature of assay [4]: S. cerevisiae growth modulation with rapamycin, primary screen, strain BY4716, OD600, 96 h (AID 1091). Also: test concentration not given here. The note with it: higher = more signal, called active from +8 up or from −8 down.
Assay [5] addresses Torsin-1A-interacting protein 2 (Homo sapiens) (UniProt Q8NFQ8). Description: LULL1 binders on small-molecule microarray, primary screen, cell lysate, human LULL1 lysate, 635/667 nm fluorescence (AID 1092).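 Also: probe is lysate of COS7 cells overexpressing human LULL1; score merges per-feature 667 nm fluorescence with signal-to-noise.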 The settings on record: hLULL1 lysate binding, 635 nm fluorescence, higher = more signal.
Assay [6] in a line: E. coli growth modulation, two-sided OD650, primary screen, E. coli filamentation project, strain DRC41, 24 h (AID 1093).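 Also: MC1000 strain lacking acrAB efflux and sulA so SOS filamentation is blocked; test concentration not given here.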 The note with it: OD650, 24 h, higher = more signal, called active from +8 up or from −8 down.
Assay [7] in a line: small-molecule microarray binders of probe aLefty2, primary screen, biochemical, biotinylated probe, 635/667 nm fluorescence (AID 1094).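 Also: score merges spot fluorescence near 667 nm with spot signal-to-noise ratio.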 The settings on record: higher = more signal.
For assay [8], the system named is Noggin (protein binding on small-molecule microarray). Description: Noggin binders on small-molecule microarray, primary screen, biochemical, 635/667 nm fluorescence (AID 1095).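 Also: score merges 667 nm feature fluorescence with signal to noise over triplicate slides.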 The note with it: 635 nm fluorescence, higher = more signal.
The target of assay [9] is Neurogenic locus notch homolog protein 3 (Homo sapiens) (UniProt Q9UM47). Description: NOTCH3 binders on small-molecule microarray, primary screen, biochemical, 635/667 nm fluorescence (AID 1096). The settings on record: NOTCH3 binding, 635 nm fluorescence, higher = more signal.
Assay [10] can be described thus: small-molecule microarray binders of probe aEGFR, primary screen, biochemical, biotinylated probe, 635/667 nm fluorescence (AID 1097).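 Also: probe is a biotinylated anti-EGFR antibody binding compounds printed on slides; score combines fluorescence near 667 nm and signal to noise of each spot.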 The note with it: higher = more signal.

Torsin-1A-interacting protein 2 (Homo sapiens), sequence (Q8NFQ8 whole entry, looked up): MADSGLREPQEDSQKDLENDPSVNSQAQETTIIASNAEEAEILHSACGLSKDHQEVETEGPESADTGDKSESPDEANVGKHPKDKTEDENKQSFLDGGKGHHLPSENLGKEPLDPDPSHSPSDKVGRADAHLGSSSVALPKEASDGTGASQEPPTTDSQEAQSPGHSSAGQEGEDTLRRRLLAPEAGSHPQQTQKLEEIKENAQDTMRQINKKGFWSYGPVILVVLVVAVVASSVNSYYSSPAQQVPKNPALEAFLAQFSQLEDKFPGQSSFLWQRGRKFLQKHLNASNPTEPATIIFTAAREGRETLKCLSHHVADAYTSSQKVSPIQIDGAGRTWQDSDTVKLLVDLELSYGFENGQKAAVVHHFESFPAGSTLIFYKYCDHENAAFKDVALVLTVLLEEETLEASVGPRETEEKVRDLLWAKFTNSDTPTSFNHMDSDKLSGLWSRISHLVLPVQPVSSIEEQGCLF
Neurogenic locus notch homolog protein 3 (Homo sapiens), sequence (Q9UM47 whole entry, looked up): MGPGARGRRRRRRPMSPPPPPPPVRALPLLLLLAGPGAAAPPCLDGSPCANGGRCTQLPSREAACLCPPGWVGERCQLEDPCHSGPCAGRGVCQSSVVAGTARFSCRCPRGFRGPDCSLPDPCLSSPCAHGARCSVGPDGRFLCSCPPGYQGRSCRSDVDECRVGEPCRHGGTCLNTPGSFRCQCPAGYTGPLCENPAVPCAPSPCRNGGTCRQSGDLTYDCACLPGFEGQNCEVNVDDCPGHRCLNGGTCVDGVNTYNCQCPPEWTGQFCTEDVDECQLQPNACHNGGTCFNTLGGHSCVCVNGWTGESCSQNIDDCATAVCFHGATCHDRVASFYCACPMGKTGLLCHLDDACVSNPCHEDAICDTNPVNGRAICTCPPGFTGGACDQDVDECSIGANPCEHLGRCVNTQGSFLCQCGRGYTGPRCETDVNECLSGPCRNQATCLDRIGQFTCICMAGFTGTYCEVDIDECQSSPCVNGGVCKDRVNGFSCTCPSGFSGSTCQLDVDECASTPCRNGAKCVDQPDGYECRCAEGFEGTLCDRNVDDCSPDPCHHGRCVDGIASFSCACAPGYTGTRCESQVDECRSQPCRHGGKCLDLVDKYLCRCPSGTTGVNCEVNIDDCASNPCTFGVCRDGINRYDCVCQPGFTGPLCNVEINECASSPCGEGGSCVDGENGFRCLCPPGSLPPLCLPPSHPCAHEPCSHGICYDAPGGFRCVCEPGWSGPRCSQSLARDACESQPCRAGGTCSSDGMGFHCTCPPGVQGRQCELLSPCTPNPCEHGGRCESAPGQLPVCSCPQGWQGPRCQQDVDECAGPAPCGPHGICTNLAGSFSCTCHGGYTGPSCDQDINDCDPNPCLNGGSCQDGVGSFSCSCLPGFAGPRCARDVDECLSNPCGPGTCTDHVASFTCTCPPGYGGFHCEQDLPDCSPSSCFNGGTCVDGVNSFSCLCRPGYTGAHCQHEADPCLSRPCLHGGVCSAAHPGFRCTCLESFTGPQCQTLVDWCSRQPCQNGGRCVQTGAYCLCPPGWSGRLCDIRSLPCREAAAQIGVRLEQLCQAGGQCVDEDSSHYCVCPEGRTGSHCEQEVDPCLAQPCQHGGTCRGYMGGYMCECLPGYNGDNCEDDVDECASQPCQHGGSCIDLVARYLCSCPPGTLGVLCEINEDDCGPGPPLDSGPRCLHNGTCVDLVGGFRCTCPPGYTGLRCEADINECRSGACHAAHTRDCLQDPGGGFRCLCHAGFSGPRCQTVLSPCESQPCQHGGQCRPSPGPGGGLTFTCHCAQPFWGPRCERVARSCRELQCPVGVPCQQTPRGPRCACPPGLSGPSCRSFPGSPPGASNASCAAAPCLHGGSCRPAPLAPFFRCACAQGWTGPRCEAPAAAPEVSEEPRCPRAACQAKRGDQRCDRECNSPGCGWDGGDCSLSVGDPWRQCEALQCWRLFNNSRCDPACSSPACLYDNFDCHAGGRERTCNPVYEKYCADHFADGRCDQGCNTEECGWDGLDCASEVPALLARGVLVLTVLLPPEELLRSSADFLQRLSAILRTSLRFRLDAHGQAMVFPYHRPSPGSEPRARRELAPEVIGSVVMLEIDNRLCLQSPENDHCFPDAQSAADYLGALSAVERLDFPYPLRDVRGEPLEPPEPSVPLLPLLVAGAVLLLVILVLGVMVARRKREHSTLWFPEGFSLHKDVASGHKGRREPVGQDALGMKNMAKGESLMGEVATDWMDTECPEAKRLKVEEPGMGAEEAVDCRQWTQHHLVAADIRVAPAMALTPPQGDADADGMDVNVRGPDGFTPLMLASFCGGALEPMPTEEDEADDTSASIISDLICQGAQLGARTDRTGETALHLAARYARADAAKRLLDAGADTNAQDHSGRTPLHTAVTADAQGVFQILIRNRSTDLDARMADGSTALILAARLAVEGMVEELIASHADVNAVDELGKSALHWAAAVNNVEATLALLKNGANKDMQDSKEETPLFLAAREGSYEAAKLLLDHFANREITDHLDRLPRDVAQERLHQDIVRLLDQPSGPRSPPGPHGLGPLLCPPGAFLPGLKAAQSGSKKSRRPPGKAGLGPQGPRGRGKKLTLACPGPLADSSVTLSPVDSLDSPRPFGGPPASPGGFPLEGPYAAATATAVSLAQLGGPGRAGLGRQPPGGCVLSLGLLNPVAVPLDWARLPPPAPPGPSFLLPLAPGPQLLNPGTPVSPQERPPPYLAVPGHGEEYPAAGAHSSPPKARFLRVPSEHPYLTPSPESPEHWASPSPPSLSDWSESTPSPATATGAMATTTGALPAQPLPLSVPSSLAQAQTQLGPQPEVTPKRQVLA

As for `COCC(=C=CC[C@H](O)c1cccc(OCCO)c1)C[C@H](O)c1cc(Cl)cc(Cl)c1O`, the composite z-score in [1] is 1.54; in assay [5] it was 1.29; in [7] it was -0.143; in assay [8], 0.908; in assay [9], 1.04; in [10] it was 0.0837. The z-score in assay [2] was 1.11 (inactive); in assay [3], -0.6 (inactive); in [4], -0.225 (inactive); in assay [6], 0.706 (inactive).
As for `COC(=O)[C@@]1(Cc2ccc(F)cc2)[C@H]2c3cc(C(=O)N(C)C)n(Cc4ccc(C)o4)c3C[C@H]2CN1C(=O)c1ccccc1`, the composite z-score was 0.323 in assay [1]; 3.05 in [5]; 1.26 in assay [7]; -0.386 in [8]; -0.124 in assay [9]; 0.763 in [10]. The z-score is -0.319 (inactive) in assay [2], -7.9 (inactive) in assay [3], 0.792 (inactive) in assay [4] and -0.386 (inactive) in [6].
On to `CO[C@H]1O[C@H](CO)[C@@H](OC(=O)Nc2cccc(F)c2)[C@H](OC(=O)Nc2ccccc2)[C@H]1OC(=O)Nc1ccccc1`, for which the composite z-score was 1.54 in assay [1]; 3.37 in assay [5]; -0.0285 in assay [7]; 0.828 in assay [8]; 1.11 in assay [9]; 0.0778 in assay [10]. The z-score in [2] is 1.63 (inactive); in assay [3], 1.1 (inactive); in [4], 5.68 (inactive); in assay [6], -0.168 (inactive).
With `COc1ccc([Si](C)(C)[C@H]2[C@H](CCO)O[C@@]3(C(=O)N(Cc4ccccc4)c4ccc(N5CCCCC5=O)cc43)[C@@H]2C)cc1`, the composite z-score in assay [1] was 1.56; in assay [5], 1.9; in [7], -0.17; in [8] it was 1.23; in [9], 0.932; in [10] it was -0.123. In addition, the z-score was 0.296 (inactive) in [2], -0.158 (inactive) in [3], 1.97 (inactive) in assay [4] and 0.587 (inactive) in assay [6].
Consider `[N-]=[N+]=Nc1ccccc1[C@H]1OC(c2ccc(OCCCO)cc2)=N[C@@]1(CCS(=O)(=O)c1ccccc1)C(=O)NCc1ccccc1`, for which the composite z-score in [1] stood at 1.57; in assay [5] it was 3.63; in assay [7], 0.154; in assay [8], 0.669; in assay [9], 1.1; in assay [10], 0.174. Moreover, the z-score in assay [2] was -0.832 (inactive); in [3], 0.342 (inactive); in assay [4] it was 2.23 (inactive); in assay [6] it was -0.443 (inactive).
Turning to `CCOC(=O)[C@H]1C/C=C/C[C@H](C(=O)OCC)C(=O)O[C@H]2[C@@H](OC)O[C@H](CO)[C@@H](OC(=O)c3ccc(Br)cc3)[C@@H]2OC1=O`, the composite z-score is 0.419 in assay [1]; 0.796 in [5]; -0.0653 in assay [7]; 0.197 in assay [8]; 0.415 in assay [9]; -0.116 in assay [10]. Also, the z-score in assay [2] was -0.436 (inactive); in [3], -0.316 (inactive); in assay [4], 2.17 (inactive); in assay [6] it was -0.67 (inactive).
`C[N+](C)(C)CCCCCCNC(=O)[C@H]1C[C@H]2C(=O)N[C@@H](Cc3ccccc3)C(=O)N2[C@H]1c1cccc(OCCO)c1`: the composite z-score in [1] is 1.15; in assay [5], 3.05; in assay [7], 0.0028; in assay [8], 1.13; in assay [9], 0.953; in assay [10], -0.0152. The z-score in assay [2] was -0.776 (inactive); in [3] it was 0.703 (inactive); in [4], -0.282 (inactive); in assay [6], -0.0145 (inactive).
With `COC(=O)C(CC#Cc1ccc2c(c1)[C@]1(C(=O)N2)[C@H](c2ccccc2OCCO)N2[C@H](c3ccccc3)[C@H](c3ccccc3)OC(=O)[C@H]2[C@@H]1C(N)=O)C(=O)OC`, the composite z-score in assay [1] was 1.27; in assay [5], 2.93; in assay [7] it was 1.11; in assay [8] it was 0.0814; in [9], 0.895; in [10] it was 0.656. Besides, the z-score in assay [2] is 1.31 (inactive); in assay [3], -0.117 (inactive); in [4], 3.7 (inactive); in assay [6], 1.13 (inactive).
As to `CCCCC(=C=CC[C@@H](O)c1ccc(CO)o1)CCO`, the composite z-score is 0.954 in [1]; 0.418 in assay [5]; -0.13 in assay [7]; 0.436 in assay [8]; 0.0341 in assay [9]; -0.071 in assay [10]. Moreover, the z-score is 1.46 (inactive) in assay [2], -0.614 (inactive) in [3], 0.297 (inactive) in assay [4] and 0.572 (inactive) in assay [6].
Regarding `CC(C)(C)OC(=O)CC[C@@]1(C(=O)N2CCCCC2)N=C(c2ccc(OCCCO)cc2)O[C@@H]1c1ccccc1`, the composite z-score in assay [1] was 1.54; in [5], 3.52; in assay [7] it was 0.0215; in [8], 0.318; in assay [9] it was 1.12; in assay [10], -0.0053. Further, the z-score in assay [2] was -1.23 (inactive); in assay [3], -0.76 (inactive); in assay [4] it was -0.95 (inactive); in [6], -0.223 (inactive).
For `C=C(C(=O)CC[C@H](OC(C)=O)c1ccccc1OCCO)C(C)C`, the composite z-score in [1] was 0.316; in assay [5], -0.808; in assay [7], -0.232; in [8] it was 0.657; in assay [9] it was 0.0937; in assay [10], -0.188. Besides, the z-score was -25 (active) in [2], -20.2 (active) in [3], -4.35 (inactive) in assay [4] and 0.43 (inactive) in assay [6].
For `COc1ccc(C#Cc2ccc3c(c2)[C@]2(C(=O)N3)[C@H](c3ccc(O)cc3)N3[C@H](c4ccccc4)[C@H](c4ccccc4)OC(=O)[C@H]3[C@@H]2C(=O)N2CCc3cc(OC)c(OC)cc3C2)cc1`, the composite z-score in assay [1] is 1.54; in assay [5], 3.04; in assay [7] it was -0.189; in assay [8], 1.68; in [9], 1.07; in assay [10], -0.0381. The z-score in assay [2] is 1.74 (inactive); in assay [3], 0.921 (inactive); in assay [4] it was 1.93 (inactive); in assay [6] it was -0.0389 (inactive).
As to `CCC(CC)C(O)C1C=CC2C(=O)N(c3ccccc3)C(=O)C2N1Nc1ccccc1` (stereo not given), the composite z-score in [1] turned out to be 1.49; in [5], 3.53; in [7] it was 0.503; in [8], 0.403; in assay [9], 1.07; in assay [10] it was 0.228. The z-score in [2] was 0.296 (inactive); in assay [3], -0.914 (inactive); in assay [4], 0.204 (inactive); in assay [6], 0.272 (inactive).
For `NC(=O)[C@@H]1[C@H]2C(=O)O[C@H](c3ccccc3)[C@H](c3ccccc3)N2[C@H](c2ccc(OCCO)cc2)[C@@]12C(=O)Nc1ccc(C#CC3=CCCCC3)cc12`, the composite z-score in [1] is 1.55; in [5] it was 2.08; in assay [7], 0.0209; in assay [8], 1.35; in assay [9], 0.951; in assay [10], -0.0343. The z-score is 0.529 (inactive) in assay [2], 0.544 (inactive) in assay [3], 2.91 (inactive) in [4] and 1.69 (inactive) in [6].
For the molecule `Cc1ccc([C@H]2C(C(=O)O)=CCN2S(=O)(=O)c2ccc(C)cc2)cc1`, the composite z-score in [1] is 0.472; in assay [5], 2.82; in assay [7], 0.228; in [8], 0.11; in assay [9], 0.189; in assay [10], -0.0828. In addition, the z-score in [2] is -0.76 (inactive); in assay [3] it was 0.366 (inactive); in assay [4], -0.18 (inactive); in [6], -0.264 (inactive).
